# Laboratory results from ChEMBL document CHEMBL4513216, “Probing the Open Global Health Chemical Diversity Library for Multistage-Active Starting Points for Next-Generation Antimalarials” (ACS Infect Dis, 2020).
# Screen size: about 69,000 compounds; about 8,600 (12%) showed an effect of 50% or more. The full list was thinned out, with strong results kept by preference.
# System: Plasmodium berghei
# Test: Screen against P. berghei liver stage (PbLuc), transformed with Luciferase, at 10uM
# Assay type: functional, HepG2
# Settings: tested at 10 uM
row,Structure (SMILES),INHIBITION [%]
1,CCOc1ccc(-c2nc(CN(C)Cc3c(C)noc3C)cs2)cc1,88.5
2,CCN(CC1CCCO1)C(=O)Nc1ccc(OC)c(C)c1 (stereo unspecified),-79.7
3,CCN1C[C@H]2[C@@H](C1)N(S(=O)(=O)c1ccccc1)CC[C@H]2OC,41.6
4,COC(=O)C1CCN(C(=O)c2nnc3ccc(Cl)cc3n2)CC1,52.4
5,COCCNC(=O)Cn1cc(OCc2ccc(F)cc2)c(=O)cc1CO,26.9
6,CN(C)C(=O)N1CCC(c2nc3ccc(-c4ccccc4)cn3n2)CC1,65.3
7,COc1ccc(-n2cc3nc(N)[nH]cc-3c2=O)cc1,28.4
8,CN(C)C(=O)N[C@@H]1CN(S(C)(=O)=O)[C@@H]2CCCO[C@@H]21,60
9,CC(C)CCC(=O)N1CCN(C(=O)c2ccc3nccn3c2)CC1,24.2
10,Cc1n[nH]c(=O)c(C(=O)N2CCN(CCc3cccs3)CC2)c1C,-36.1
11,COC(=O)N1CCC2(CC1)N=C(CCC(C)C)NC2=O,76.7
12,CSCCC(=O)N[C@H]1CC[C@H](Nc2nccc(-c3ccncc3)n2)C1,0.923
13,NC(=O)N1CCC(NCc2cc(Br)ccc2Cl)CC1,34.7
14,CCc1[nH]c2c(CNc3cncc(C(=O)N(C)C)n3)cc(F)cc2c1C,47.2
15,Cc1noc(C)c1CN1CCC2(CC1)CCN(C(=O)c1cscn1)C2,40.8
16,N#Cc1ccc(F)cc1Cn1cnc(C2CCC2)cc1=O,-22.3
17,CCN1CCN(CC(=O)N2CCOC(Cc3ccc(OC)cc3)C2)CC1 (stereo unspecified),-42.1
18,Cc1ncc(CN2CC[C@@](C)(O)[C@H](Oc3cccc(F)c3)C2)cn1,56
19,CC(=O)c1cccc(OCCCC(=O)N(C)Cc2cnn(C)c2)c1,82.2
20,CN1CC(Nc2ccc(Br)cc2C#N)CCC1=O (stereo unspecified),58.9
21,O=C(C1CCCO1)N1CCC(Cn2cc(C3CCCC3)nn2)CC1 (stereo unspecified),34.2
22,Cc1ccccc1OCCC(=O)N(C)Cc1c(C)noc1C,25.5
23,Cc1c(C(C)NC2CCCC2)cnn1-c1ccc(F)cc1F (stereo unspecified),31.9

row,Structure (SMILES),INHIBITION [%]
1,Cc1ccc(C(=O)NCc2ccnc(N(C)C)c2)c(C)c1,-29.1
2,Nc1nccnc1C(=O)NC1CCN(Cc2ccccc2)C1 (stereo unspecified),-14.5
3,COc1cc(OC)cc(C(=O)NCC(c2cccn2C)N2CCCC2)c1 (stereo unspecified),28.4
4,CCCN1CCC(NC(=O)Nc2ccc(OC)c(OC)c2)CC1,-4.46
5,CCNC(=O)CNC(=O)c1ccn(S(=O)(=O)c2ccc(C)cc2)c1,2.69
6,CN(C(=O)Cn1nc(-c2ccccc2Cl)ccc1=O)C1CCS(=O)(=O)C1 (stereo unspecified),48.1
7,COc1ccc(NC(=O)NC(C)Cc2ccco2)cn1 (stereo unspecified),-41.2
8,COCC[C@]1(O)CCN(C2CCN(C(=O)C3CCC3)CC2)C[C@H]1C,36.4
9,Cc1nc(CCNC(C)c2ccc3c(c2)OCCCO3)cs1 (stereo unspecified),10
10,CC(C)CN1CCCC1c1ccc(C(=O)Nc2cn(C)nn2)s1 (stereo unspecified),47.9
11,O=C(CC(SC1CCCCC1)C(=O)O)c1ccc(Cl)cc1 (stereo unspecified),6.83
12,CC(=O)N1CCC2(C1)c1ccccc1S(=O)(=O)N2C (stereo unspecified),50.4
13,CCOc1ncccc1C(=O)NC1CCCN(c2ncccn2)C1 (stereo unspecified),-39.7
14,Cc1ccc2c(n1)N(Cc1cccnc1)CCN(C1CCOCC1)C2,64.9
15,Cc1nnc([C@@]23CCO[C@@H]2CCN(S(=O)(=O)c2ccccc2)C3)o1,61.1
16,CCCN1CCC(CC(=O)NCc2cc(O)ncn2)CC1,28.7
17,CC(C)CN1CCc2[nH]nc(C(=O)N3CCCC3)c2C1,45.7
18,CC(C)c1noc(CCC(=O)N2CCN(Cc3ccncc3)CC2)n1,37.9
19,Cc1cn2c(n1)CCC(NS(=O)(=O)c1cc(C)sc1C)C2 (stereo unspecified),61.5
20,COCCCN(Cc1cnc(C2CCCCC2)nc1)C1CCN(C)CC1,49.4
21,COCCN1CCN(Cc2nc3c(s2)CCCC3)[C@H]2CS(=O)(=O)C[C@H]21,-27.6
22,CCn1nnc2c1C(COCCN(C)C)CN(Cc1ccc(C)s1)C2 (stereo unspecified),-22.1
23,OCc1cn(CC2CCN(C3CCSC3)CC2)nn1 (stereo unspecified),-14.1

row,Structure (SMILES),INHIBITION [%]
1,Cc1c(Br)c(C(=O)NC(C)c2ccccc2)nn1C (stereo unspecified),-38.2
2,Cc1noc(C)c1C(=O)NCc1ccnc(OCC(F)(F)F)c1,63.6
3,COc1cc(CNCCc2cnn(C)c2)cc(OC)c1OC,31.55
4,Cc1nc(C(=O)NC2CCN(CCOc3ccc(Br)cc3)CC2)cs1,85.4
5,O=C(c1cccn1Cc1cccs1)N1CCC(C(=O)N2CCCC2)CC1,11.6
6,COc1c(CNC2(c3noc(C)n3)CCC2)c(C(C)C)nn1C,-113
7,COc1cc(C)ccc1OCc1nc(C(=O)N2CCCO2)co1,67.5
8,C[C@@H]1CN(c2nc(O)cc(Cc3ccccc3F)n2)C[C@H](C)O1,15.5
9,O=C(c1cc2cc(F)ccc2[nH]1)N1CCC(Nc2cccnn2)CC1,22.3
10,CS(=O)(=O)N1CC(c2ncn3ccccc23)C1,70.4
11,COCCN1CCCN(C(=O)c2scnc2C)CC1,-2.03
12,CCN(C1CCN(C(=O)c2cccc(Cl)c2)CC1)S(C)(=O)=O,50
13,CCOCCNC(=O)CCC1CCCO1 (stereo unspecified),42.1
14,CC(C)c1cc(C(=O)NCC2CCCN(C(C)C)C2)n(C)n1 (stereo unspecified),34.1
15,CC(=O)NCC(=O)N1CCC(c2cncc(Oc3cccnc3)n2)CC1,9.93
16,Cc1ccnc(NC(=O)c2cccc(OCc3nnnn3C)c2)c1,39.8
17,CCCc1n[nH]c(C2CN(C(=O)CCn3nc(C)cc3C)CCO2)n1 (stereo unspecified),34.6
18,Cc1cc(C)c(CNC(=O)C(C)Oc2ccccc2C#N)c(=O)[nH]1 (stereo unspecified),37.9
19,Fc1cccnc1Oc1cc(F)c(CN2CCCC2)c(F)c1,9.84
20,CC(C)(C)C1CCC(O)(CNC(=O)CCS(C)(=O)=O)CC1 (stereo unspecified),-23.2
21,CC(=O)c1cnc(NCCN2CCCC(c3ccccc3)C2)nc1C (stereo unspecified),23.3
22,CS(=O)(=O)c1ccc(NC(=O)N2C[C@H](O)[C@@H](N3CCOCC3)C2)cc1,67.5
23,c1cnc(N2CCCC3(CCN(CC4CCOC4)CC3)C2)nc1 (stereo unspecified),-19.1

row,Structure (SMILES),INHIBITION [%]
1,CC(C)(C)c1n[nH]c(C2CN(CCc3ccncc3)CCO2)n1 (stereo unspecified),57.5
2,Cc1cc(CCC(=O)NCc2ncc[nH]2)ccc1Br,54.8
3,CC(C)c1noc(C[S+]([O-])CC(=O)Nc2cc(F)ccc2F)n1 (stereo unspecified),56.3
4,c1cc(COc2ccc(CNC3CCc4ncnn4C3)cc2)ccn1 (stereo unspecified),-1.76
5,Nc1nccnc1CC1CCCN(Cc2c[nH]c3ccccc23)C1 (stereo unspecified),24.8
6,Cc1nc(C)c(CNC(=O)N2CCN(c3ccc(Cl)cn3)CC2)s1,95.4
7,COCC(C)(NC(=O)c1cc(Cl)c(-n2cccc2)cc1OC)C(N)=O (stereo unspecified),-35
8,O=C(CCC1CCCO1)NCCCO (stereo unspecified),51
9,CCc1nccn1CC(=O)N1C[C@@H]2CC[C@H]1CN(c1ncccn1)C2,-22.4
10,CNC(=O)[C@H]1C[C@@H]2CN(c3cc(OC)ncn3)C[C@@H]2N1C(C)C,55.6
11,CC(C)C(=O)NCc1cccc(N2CCCCC2=O)c1,19.4
12,COc1ccc2cc(NC(=O)CCCNc3ncccn3)cnc2c1,46.1
13,O=C(Cc1ccsc1)NCC1OCCc2cn(CC3CC3)nc21 (stereo unspecified),-46.6
14,C[S+]([O-])c1cccc(NC(=O)N[C@H](CCO)c2ccccc2)c1 (stereo partly specified),11.5
15,O=C(C1CC1)N1C[C@@H](F)[C@@H](OCc2nc3ccccc3[nH]2)C1,7.85
16,CCc1nc(C)cn1C(=O)Nc1ccccc1,48.6
17,O=C(c1cccs1)N1CCOCC2(C1)CN(c1ccccc1)C(=O)CO2 (stereo unspecified),-8.28
18,Cc1ncc2c(n1)CN(CC(=O)Nc1nccs1)CC2,1.78
19,COCCOC1CCN(C(=O)NCc2coc3ccccc23)CC1,46.1
20,c1cc(CN2CCCn3cnc(COCC4CC4)c3C2)ccn1,18.5
21,CC(C)(C)c1n[nH]c(C2CN(C(=O)CCc3cccs3)CCO2)n1 (stereo unspecified),-32.5
22,COCCN1CCC(CNC(=O)Nc2ccc(-c3ccccc3)cc2)C1 (stereo unspecified),42.5
23,CCc1nnc(NC(=O)c2ccc(C3CCCN3CC(C)C)s2)s1 (stereo unspecified),15.9

row,Structure (SMILES),INHIBITION [%]
1,Cc1c(C(=O)N2CCCSCC2)nnn1-c1ccccc1Cl,26
2,NC(=O)c1cc(C2CCCN(C(=O)CCc3ccsc3)C2)n[nH]1 (stereo unspecified),56.6
3,CN(C)CCn1nc(C2CCN(Cc3ccccc3)C2)c2cccnc21 (stereo unspecified),28.3
4,Cc1noc(C)c1CN(C)c1nc(C2CCCC2)nc2c1cnn2C,20
5,NCCc1cc(N2CCOCC2)nc(NC2CC2)n1,18.25
6,Cc1cnn(C2CN(CC(=O)NCCc3c[nH]c4ccccc34)C2)c1,10
7,CCc1ccc(CN2CCN(c3ccc(C#N)cc3)C(=O)C2)nc1,62.4
8,CCc1nnc(Nc2cccc(C3CCN(c4cnccn4)CC3)n2)s1,36.4
9,CC(=O)N[C@@H]1C[C@H](c2ccc(OCCO)cc2)OC2(CCOCC2)C1,18.3
10,CCS(=O)(=O)N1CCC(NC(=O)c2ccccc2O)CC1,-33.32
11,CCc1ncc2c(n1)CN(CC(=O)Nc1ccc(Cl)cn1)CC2,67.2
12,O=C(CC(F)(F)F)N1C[C@H]2CC[C@@H](C1)N(Cc1ccccc1)C2=O,26.9
13,CCOc1ccc(Cl)cc1CCNC(=O)Cn1ccccc1=O,-47
14,CCc1nnc(CN(CC)C(=O)C2CC(=O)N(C(C)(C)C)C2)o1 (stereo unspecified),35.8
15,CCC(O)CN1CCN(C(=O)CCc2c(C)noc2Cl)CC1 (stereo unspecified),25.1
16,Cc1cc(-c2cnn(CCNC(=O)C3CCCO3)c2C2CC2)on1 (stereo unspecified),40.4
17,O=C(O)CCc1cc2n(n1)CCN(Cc1ccc3[nH]ccc3c1)C2,-15.7
18,O=c1cc(-c2ccccc2)nc2n1CCCCC2,49
19,CC(=O)N1CCN(C(=O)C2SCCc3sccc32)CC1 (stereo unspecified),8.47
